The record followed here is PubChem BioAssay.

The source made the active and inactive calls.

For assay [1], the system named is PRMT1 (protein arginine N-methyltransferase 1). Kind of assay: PRMT1 binders on small-molecule microarrays, primary screen, biochemical, small-molecule microarray, 635 nm fluorescence (AID 1088).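 Further: binding of Prmt1 protein to compounds spotted on small-molecule microarray slides.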 The following applies: small-molecule microarray binding, higher = more signal.
Assay [2] is described as follows: yeast growth modulation, basal conditions, primary screen, YJM789 clinical isolate, OD600, 24 h (AID 1089).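 Further: growth of clinical yeast isolate S. cerevisiae YJM 789 seeded 1000 cells per well; test concentration not given here.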 The note with it: S. cerevisiae YJM789 growth, higher = more signal, called active from +8 up or from −8 down.
A short description of assay [3]: fission yeast growth modulation, primary screen, strain 972, OD600, 24 h, no modulator (AID 1090).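 Further: basal condition with compound alone and no growth modifier present; test concentration not given here.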 The following applies: S. pombe 972 growth, higher = more signal, called active from +8 up or from −8 down.
The nature of assay [4]: S. cerevisiae growth modulation with rapamycin, primary screen, strain BY4716, OD600, 96 h (AID 1091). Further: test concentration not given here. The following applies: higher = more signal, called active from +8 up or from −8 down.
In assay [5] the target is Torsin-1A-interacting protein 2 (Homo sapiens) (UniProt Q8NFQ8). Kind of assay: LULL1 binders on small-molecule microarray, primary screen, cell lysate, human LULL1 lysate, 635/667 nm fluorescence (AID 1092).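 Further: probe is lysate of COS7 cells overexpressing human LULL1; score merges per-feature 667 nm fluorescence with signal-to-noise.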 The following applies: hLULL1 lysate binding, 635 nm fluorescence, higher = more signal.
Torsin-1A-interacting protein 2 (Homo sapiens), sequence (Q8NFQ8 whole entry, looked up): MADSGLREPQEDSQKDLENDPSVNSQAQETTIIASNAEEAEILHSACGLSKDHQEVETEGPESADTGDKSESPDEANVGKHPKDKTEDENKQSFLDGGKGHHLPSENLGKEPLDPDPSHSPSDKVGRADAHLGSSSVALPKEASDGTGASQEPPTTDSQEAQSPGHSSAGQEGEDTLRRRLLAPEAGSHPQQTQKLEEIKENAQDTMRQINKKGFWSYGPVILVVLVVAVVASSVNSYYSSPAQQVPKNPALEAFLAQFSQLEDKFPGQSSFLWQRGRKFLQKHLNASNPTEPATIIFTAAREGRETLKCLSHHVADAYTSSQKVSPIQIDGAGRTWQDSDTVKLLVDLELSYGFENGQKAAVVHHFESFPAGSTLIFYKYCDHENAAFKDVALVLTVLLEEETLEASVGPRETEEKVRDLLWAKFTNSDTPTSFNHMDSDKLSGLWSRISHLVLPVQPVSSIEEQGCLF
Assay [6] can be described thus: E. coli growth modulation, two-sided OD650, primary screen, E. coli filamentation project, strain DRC41, 24 h (AID 1093).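 Further: MC1000 strain lacking acrAB efflux and sulA so SOS filamentation is blocked; test concentration not given here.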 The note with it: OD650, 24 h, higher = more signal, called active from +8 up or from −8 down.
Assay [7] is described as follows: small-molecule microarray binders of probe aLefty2, primary screen, biochemical, biotinylated probe, 635/667 nm fluorescence (AID 1094).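 Further: score merges spot fluorescence near 667 nm with spot signal-to-noise ratio.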 The note with it: higher = more signal.
Assay [8] concerns Noggin (protein binding on small-molecule microarray). Kind of assay: Noggin binders on small-molecule microarray, primary screen, biochemical, 635/667 nm fluorescence (AID 1095).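 Further: score merges 667 nm feature fluorescence with signal to noise over triplicate slides.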 The note with it: 635 nm fluorescence, higher = more signal.
In assay [9] the target is Neurogenic locus notch homolog protein 3 (Homo sapiens) (UniProt Q9UM47). Kind of assay: NOTCH3 binders on small-molecule microarray, primary screen, biochemical, 635/667 nm fluorescence (AID 1096). The following applies: NOTCH3 binding, 635 nm fluorescence, higher = more signal.
Neurogenic locus notch homolog protein 3 (Homo sapiens), sequence (Q9UM47 whole entry, looked up): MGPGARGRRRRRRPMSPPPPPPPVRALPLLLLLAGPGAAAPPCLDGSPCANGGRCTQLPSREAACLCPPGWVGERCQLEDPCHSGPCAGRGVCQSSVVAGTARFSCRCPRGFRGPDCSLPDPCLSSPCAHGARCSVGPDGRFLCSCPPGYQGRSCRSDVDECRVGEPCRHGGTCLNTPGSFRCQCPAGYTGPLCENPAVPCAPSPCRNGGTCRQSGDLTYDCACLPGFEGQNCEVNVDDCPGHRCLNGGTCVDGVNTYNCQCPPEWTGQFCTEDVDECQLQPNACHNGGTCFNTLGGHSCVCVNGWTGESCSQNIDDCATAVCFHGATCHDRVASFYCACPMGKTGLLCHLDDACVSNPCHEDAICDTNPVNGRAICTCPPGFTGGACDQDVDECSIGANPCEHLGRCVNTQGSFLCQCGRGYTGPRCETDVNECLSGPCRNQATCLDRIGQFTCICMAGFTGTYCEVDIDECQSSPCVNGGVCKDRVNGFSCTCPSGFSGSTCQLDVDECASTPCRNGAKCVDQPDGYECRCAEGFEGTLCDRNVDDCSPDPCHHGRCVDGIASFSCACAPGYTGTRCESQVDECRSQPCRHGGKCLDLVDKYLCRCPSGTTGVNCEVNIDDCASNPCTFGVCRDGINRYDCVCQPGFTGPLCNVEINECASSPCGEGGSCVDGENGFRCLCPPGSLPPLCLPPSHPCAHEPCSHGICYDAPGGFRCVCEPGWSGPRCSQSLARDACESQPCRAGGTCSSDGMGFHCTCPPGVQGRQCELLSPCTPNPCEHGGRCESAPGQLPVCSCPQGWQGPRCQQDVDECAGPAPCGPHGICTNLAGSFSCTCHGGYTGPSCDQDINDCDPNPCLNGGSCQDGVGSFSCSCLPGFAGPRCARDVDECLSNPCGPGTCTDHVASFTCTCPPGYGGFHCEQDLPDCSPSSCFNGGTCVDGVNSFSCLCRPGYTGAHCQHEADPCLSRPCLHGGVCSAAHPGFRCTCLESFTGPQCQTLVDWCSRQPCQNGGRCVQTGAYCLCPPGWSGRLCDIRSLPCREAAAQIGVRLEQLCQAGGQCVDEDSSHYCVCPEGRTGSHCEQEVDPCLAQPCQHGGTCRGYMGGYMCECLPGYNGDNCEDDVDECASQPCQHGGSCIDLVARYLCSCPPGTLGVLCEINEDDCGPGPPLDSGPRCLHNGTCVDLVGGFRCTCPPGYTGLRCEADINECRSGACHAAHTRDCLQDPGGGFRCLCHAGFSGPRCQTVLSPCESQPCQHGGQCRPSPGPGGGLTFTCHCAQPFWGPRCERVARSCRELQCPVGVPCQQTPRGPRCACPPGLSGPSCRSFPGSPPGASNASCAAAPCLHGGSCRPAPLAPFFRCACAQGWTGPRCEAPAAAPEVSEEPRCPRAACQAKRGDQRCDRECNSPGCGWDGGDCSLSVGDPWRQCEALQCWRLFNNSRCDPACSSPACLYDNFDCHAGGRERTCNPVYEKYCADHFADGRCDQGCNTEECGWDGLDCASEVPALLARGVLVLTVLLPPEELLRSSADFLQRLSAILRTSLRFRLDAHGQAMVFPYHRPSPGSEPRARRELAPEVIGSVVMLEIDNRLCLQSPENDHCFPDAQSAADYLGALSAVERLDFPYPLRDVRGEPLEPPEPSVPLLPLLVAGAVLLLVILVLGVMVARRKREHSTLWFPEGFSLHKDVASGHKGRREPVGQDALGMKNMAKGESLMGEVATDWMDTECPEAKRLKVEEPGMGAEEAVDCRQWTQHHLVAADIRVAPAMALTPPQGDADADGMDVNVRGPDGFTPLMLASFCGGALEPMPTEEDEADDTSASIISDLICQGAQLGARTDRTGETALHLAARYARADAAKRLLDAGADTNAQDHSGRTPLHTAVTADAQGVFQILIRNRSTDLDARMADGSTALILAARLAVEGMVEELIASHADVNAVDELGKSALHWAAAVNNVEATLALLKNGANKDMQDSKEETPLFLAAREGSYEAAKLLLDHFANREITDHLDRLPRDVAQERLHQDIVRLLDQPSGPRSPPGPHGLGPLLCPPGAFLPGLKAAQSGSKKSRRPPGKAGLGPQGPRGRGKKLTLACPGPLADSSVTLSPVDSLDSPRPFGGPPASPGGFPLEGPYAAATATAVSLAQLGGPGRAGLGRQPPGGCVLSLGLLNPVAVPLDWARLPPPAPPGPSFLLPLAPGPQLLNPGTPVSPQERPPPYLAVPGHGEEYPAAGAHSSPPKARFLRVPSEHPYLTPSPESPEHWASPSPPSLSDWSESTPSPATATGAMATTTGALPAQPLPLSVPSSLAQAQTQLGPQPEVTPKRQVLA
Assay [10] can be described thus: small-molecule microarray binders of probe aEGFR, primary screen, biochemical, biotinylated probe, 635/667 nm fluorescence (AID 1097).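 Further: probe is a biotinylated anti-EGFR antibody binding compounds printed on slides; score combines fluorescence near 667 nm and signal to noise of each spot.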 The note with it: higher = more signal.
For assay [11], the system named is Plasmodium falciparum Sir2 (PF13_0152, Sir2A). Kind of assay: pfSir2 binders on small-molecule microarrays, primary screen, biochemical, small-molecule microarray, 635 nm fluorescence (AID 1098).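 Further: score merges spot fluorescence intensity with its signal-to-noise ratio.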 The following applies: small-molecule microarray binding, fluorescence 635 nm; higher = more signal.
Assay [12] can be described thus: small-molecule microarray binders of probe aDKK1, primary screen, biochemical, biotinylated probe, 635/667 nm fluorescence (AID 1099).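 Further: score merges 667nm spot fluorescence with signal to noise across triplicate slides; reference of the scale not given here.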 The note with it: higher = more signal.
The nature of assay [13]: small-molecule microarray binders of probe aCHRDL2, primary screen, biochemical, biotinylated probe, 635/667 nm fluorescence (AID 1100). The following applies: higher = more signal.
Assay [14] is described as follows: splicing luciferase reporter signal modulators, primary screen, spliceosome inhibition project, cell-based, HEK293, splice +/- reporter (AID 1101).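 Further: HEK293 cells carrying a splicing-competent luciferase reporter gene; test concentration not given here.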 The following applies: luminescence, 24 h, higher = more signal, called active from +8 up or from −8 down. (In general: Reporter assays use an easily measured gene product as a stand-in for the process of interest.)
For assay [15], the target named is Fibroblast growth factor 10 (Homo sapiens) (UniProt O15520). Nature of the assay: FGF10 binders on small-molecule microarrays, primary screen, biochemical, small-molecule microarray, 635 nm fluorescence (AID 1102). The note with it: FGF10 binding, fluorescence 635 nm, higher = more signal.
Fibroblast growth factor 10 (Homo sapiens), sequence (O15520 whole entry, looked up): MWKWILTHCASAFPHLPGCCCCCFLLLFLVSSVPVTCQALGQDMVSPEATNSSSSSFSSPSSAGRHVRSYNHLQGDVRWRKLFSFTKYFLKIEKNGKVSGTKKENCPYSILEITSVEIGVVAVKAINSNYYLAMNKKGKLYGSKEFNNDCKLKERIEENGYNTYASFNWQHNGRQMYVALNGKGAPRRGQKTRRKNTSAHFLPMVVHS
In assay [16] the test system is glycogen synthase kinase-3 (GSK3A per assay name; protocol says GSK3B). Kind of assay: GSK3 binders on small-molecule microarrays, primary screen, biochemical, small-molecule microarray, 635 nm fluorescence, GSK3A (AID 1103). Further: the record names both GSK3A and GSK3B. The following applies: small-molecule microarray binding, fluorescence 635 nm; higher = more signal.
Assay [17] has as its target Epidermal growth factor receptor (Homo sapiens) (UniProt P00533). Nature of the assay: EGFR binders on small-molecule microarrays, primary screen, biochemical, small-molecule microarray, 635 nm fluorescence (AID 1104).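 Further: score merges 667 nm emission intensity with spot signal to noise over triplicate slides.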 The note with it: EGFR binding, higher = more signal.
Assay [18] deals with Follistatin-related protein 3 (Homo sapiens) (UniProt O95633). Kind of assay: FSTL3 binders on small-molecule microarrays, primary screen, biochemical, small-molecule microarray, 635 nm fluorescence (AID 1105).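 Further: score merges emission near 667 nm and signal to noise per printed spot across three slides.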 The following applies: FSTL3 binding, higher = more signal.
Follistatin-related protein 3 (Homo sapiens), sequence (O95633 whole entry, looked up): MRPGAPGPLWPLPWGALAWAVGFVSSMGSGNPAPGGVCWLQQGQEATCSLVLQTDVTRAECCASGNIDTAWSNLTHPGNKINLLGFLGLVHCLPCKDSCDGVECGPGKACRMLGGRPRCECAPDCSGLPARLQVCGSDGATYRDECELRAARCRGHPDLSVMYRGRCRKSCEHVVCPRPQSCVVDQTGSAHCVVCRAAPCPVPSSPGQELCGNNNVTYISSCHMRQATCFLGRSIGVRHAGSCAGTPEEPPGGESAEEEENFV
Assay [19] concerns the target Dickkopf-related protein 1 (Homo sapiens) (UniProt O94907). Nature of the assay: DKK1 binders on small-molecule microarrays, primary screen, biochemical, small-molecule microarray, 635 nm fluorescence scan (AID 1106).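 Further: score merges emission near 667 nm with signal to noise over three replicate slides.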 The following applies: DKK1 binding, higher = more signal.
For assay [20], the system named is Inhibin beta A chain (activin A). Nature of the assay: INHBA (activin A) binders on microarrays, primary screen, biochemical, small-molecule microarray, 635 nm fluorescence scan (AID 1107).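 Further: mouse activin A protein probed at 4.33 µg/mL on printed slides; score merges bound-protein fluorescence near 667 nm with spot signal-to-noise.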 The note with it: small-molecule microarray binding, higher = more signal.

Dickkopf-related protein 1 (Homo sapiens), sequence (O94907 whole entry, looked up): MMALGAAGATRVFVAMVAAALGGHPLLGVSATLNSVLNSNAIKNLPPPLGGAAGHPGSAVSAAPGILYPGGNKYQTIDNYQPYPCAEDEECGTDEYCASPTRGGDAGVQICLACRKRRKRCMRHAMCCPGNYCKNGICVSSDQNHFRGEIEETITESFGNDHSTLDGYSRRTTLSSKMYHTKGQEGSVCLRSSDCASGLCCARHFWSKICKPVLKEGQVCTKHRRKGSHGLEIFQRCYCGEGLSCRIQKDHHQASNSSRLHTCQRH
Epidermal growth factor receptor (Homo sapiens), sequence (P00533 whole entry, looked up): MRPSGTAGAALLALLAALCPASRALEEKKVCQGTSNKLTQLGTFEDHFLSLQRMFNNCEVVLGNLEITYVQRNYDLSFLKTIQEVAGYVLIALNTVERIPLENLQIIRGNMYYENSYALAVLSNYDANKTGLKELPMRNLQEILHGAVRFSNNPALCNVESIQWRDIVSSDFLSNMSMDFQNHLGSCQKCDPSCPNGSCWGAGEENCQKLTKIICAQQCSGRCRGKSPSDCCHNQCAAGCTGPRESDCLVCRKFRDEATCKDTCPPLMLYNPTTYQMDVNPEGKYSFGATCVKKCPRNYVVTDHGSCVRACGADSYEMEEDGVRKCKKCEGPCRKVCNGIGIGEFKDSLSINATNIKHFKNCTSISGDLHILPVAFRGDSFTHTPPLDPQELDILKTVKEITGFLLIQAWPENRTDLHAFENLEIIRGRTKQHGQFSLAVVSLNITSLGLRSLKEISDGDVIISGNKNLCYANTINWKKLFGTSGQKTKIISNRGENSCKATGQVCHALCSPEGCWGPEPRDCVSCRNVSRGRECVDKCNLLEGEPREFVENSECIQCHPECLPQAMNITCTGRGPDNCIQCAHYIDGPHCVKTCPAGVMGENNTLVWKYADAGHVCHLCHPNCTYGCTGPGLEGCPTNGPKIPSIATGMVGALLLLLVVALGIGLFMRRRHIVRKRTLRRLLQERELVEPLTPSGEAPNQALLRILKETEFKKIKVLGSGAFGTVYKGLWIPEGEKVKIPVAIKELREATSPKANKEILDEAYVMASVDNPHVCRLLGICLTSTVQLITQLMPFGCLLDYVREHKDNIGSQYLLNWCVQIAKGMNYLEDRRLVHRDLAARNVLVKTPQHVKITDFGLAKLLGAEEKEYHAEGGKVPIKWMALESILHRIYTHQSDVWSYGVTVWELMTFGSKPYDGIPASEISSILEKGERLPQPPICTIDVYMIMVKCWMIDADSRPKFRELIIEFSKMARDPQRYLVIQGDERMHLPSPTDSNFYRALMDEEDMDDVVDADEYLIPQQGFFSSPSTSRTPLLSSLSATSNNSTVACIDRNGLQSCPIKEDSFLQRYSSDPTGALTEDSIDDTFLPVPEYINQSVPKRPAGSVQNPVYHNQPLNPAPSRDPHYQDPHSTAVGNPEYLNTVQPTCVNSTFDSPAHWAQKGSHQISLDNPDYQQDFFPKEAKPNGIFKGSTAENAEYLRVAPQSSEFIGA

On to `COCC1=C2[C@@H](CCc3ccccc3)OB(O)C[C@@H]2[C@@H]2C(=O)C=CC(=O)[C@@H]2C1`, for which the composite z-score in assay [1] was 1.57; in assay [5], 1.32; in [7] it was -0.143; in assay [8], 0.883; in assay [9], 1.12; in assay [10], -0.106. The composite z-score in assay [11] is 0.367; in assay [12] it was -0.0473; in assay [13], -0.0343; in assay [15], 0.378; in assay [16], 0.679; in [17], 0.149. The composite z-score in assay [18] was 0.647; in [19], 0.489; in assay [20], 0.27. Also, the z-score was 0.506 (inactive) in [2]; -2.86 (inactive) in assay [3]; -0.288 (inactive) in assay [4]; -0.224 (inactive) in assay [6]; 1.2 (inactive) in assay [14].

With `C=CC[C@]1(C(=O)O)COC(c2ccc(OCCCO)cc2)=N1`, the composite z-score in assay [1] was 0.262; in assay [5], 3.36; in assay [7], -0.0784; in assay [8] it was 0.253; in assay [9], 0.0614; in assay [10] it was -0.0828. The composite z-score in [11] is 1.58; in [12], -0.133; in [13], 0.568; in [15] it was -0.0346; in [16], 0.156; in [17], 0.0943. The composite z-score worked out at 0.406 in assay [18], 0.117 in [19] and 0.888 in assay [20]. Besides, the z-score in [2] is -0.396 (inactive); in assay [3], -0.636 (inactive); in [4] it was -0.581 (inactive); in assay [6], -0.204 (inactive); in assay [14] it was -0.565 (inactive).

Turning to `COc1cccc(/C=C/C=O)c1`, the composite z-score is 0.247 in [1]; 0.205 in assay [5]; 0.226 in [7]; 0.137 in assay [8]; 0.181 in [9]; 0.198 in assay [10]. Further, the composite z-score is -0.663 in assay [11]; 0.24 in [12]; -0.326 in assay [13]; 0.393 in assay [15]; 0.0414 in [16]; 0.417 in [17]. Besides, the composite z-score is 0.237 in [18], 0.339 in assay [19] and -0.115 in assay [20]. The z-score in assay [2] was 1.95 (inactive); in [3] it was -13.2 (active); in assay [4], -0.144 (inactive); in assay [6], -0.283 (inactive); in assay [14], 0.85 (inactive).

For `COC(=O)c1c(CC[C@@H](CO)NC(=O)N[C@H](Cn2cc(C3(O)CCCCC3)nn2)C(C)C)oc(C(C)=O)c1C(=O)OC`, the composite z-score is 1.57 in assay [1]; 1.12 in assay [5]; -0.0437 in assay [7]; 1.86 in [8]; 1.08 in assay [9]; 0.0274 in assay [10]. The composite z-score in assay [11] is 0.997; in assay [12], -0.0398; in [13], -0.446; in [15] it was 1.07; in assay [16] it was 0.859; in assay [17], 0.557. The figures for the composite z-score in assay [18], in assay [19] and in assay [20] were 1.1, 0.788 and 0.368, respectively. Further, the z-score in assay [2] is -0.325 (inactive); in assay [3], -2.39 (inactive); in [4], 0.0762 (inactive); in [6] it was 1.66 (inactive); in assay [14], -1.66 (inactive).

Take `COc1ccc(C(O)C2C=CC3C(=O)N(c4ccccc4)C(=O)C3N2Nc2ccc([N+](=O)[O-])cc2)cc1` (stereo not given): the composite z-score in [1] was 1.11; in assay [5] it was 3.09; in assay [7] it was 0.432; in assay [8], 0.0062; in assay [9], 1.1; in [10], 0.239. The composite z-score in [11] stood at 1.43; in [12], 1.37; in assay [13], 1.23; in assay [15], 0.774; in assay [16], 0.998; in assay [17], 0.0207. Also, the values for the composite z-score in assay [18], in [19] and in [20] were 0.952, -0.655 and 0.918, respectively. For the same compound, the z-score in [2] is 0.137 (inactive); in assay [3], 1.4 (inactive); in assay [4], 3.22 (inactive); in assay [6], -0.909 (inactive); in [14], 0.304 (inactive).
